In PubChem BioAssay AID743294 (Broad Institute, 2014):
Measured potencies and affinities stand elsewhere. Activity calls are given as the source filed them.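 Rule for the calls: active = compounds lowering fluorescence whose fitted half-maximal dose is at most twice the top valid dose; inconclusive = flat fit between -70% and -30%, or poor curve fit; inactive = the rest.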

Molecular target: Caspase-8 (Homo sapiens) (UniProt Q14790)
Assay: caspase-8 inhibition counter-screen, dose response, selectivity assay for caspase-6 inhibitor project, biochemical, Z-IETD-R110 fluorescence, cherry-picked samples (AID 743294)
Settings: purified caspase-8, Z-IETD-R110 cleavage fluorescence; series mostly up to 35 µM

Sequence of Caspase-8 (Homo sapiens) (Q14790 whole entry, looked up): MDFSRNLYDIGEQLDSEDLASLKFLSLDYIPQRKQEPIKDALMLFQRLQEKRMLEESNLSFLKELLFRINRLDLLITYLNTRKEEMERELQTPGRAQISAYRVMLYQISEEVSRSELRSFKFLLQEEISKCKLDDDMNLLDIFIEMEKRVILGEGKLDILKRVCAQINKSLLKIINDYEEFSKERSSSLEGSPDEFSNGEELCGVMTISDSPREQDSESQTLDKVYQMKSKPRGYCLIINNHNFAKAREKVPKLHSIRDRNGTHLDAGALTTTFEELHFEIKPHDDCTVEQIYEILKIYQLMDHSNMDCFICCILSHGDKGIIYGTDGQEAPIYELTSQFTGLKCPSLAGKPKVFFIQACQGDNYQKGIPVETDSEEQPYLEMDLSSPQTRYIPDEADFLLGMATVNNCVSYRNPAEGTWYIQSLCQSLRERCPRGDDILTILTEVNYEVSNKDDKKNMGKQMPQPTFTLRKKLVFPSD

| SMILES | outcome |
| --- | --- |
| Cn1cnnc1SCC(=O)Nc1ncc([N+](=O)[O-])s1 | inactive |
| COc1ccc(NS(=O)(=O)c2ccc3c(c2)[C@H]2C=CC[C@H]2[C@@H](c2ccc(C(=O)O)cc2)N3)cc1 | inactive |
| CCOC(=O)[C@H](Cc1c[nH]c2ccccc12)NC(=O)CN=[N+]=[N-] | inactive |
| COc1cc(NCCCCC(C)N)c2nccc(C)c2c1 (stereo not given) | inactive |
| COCCn1c2nc(=O)n(-c3ccccc3)c(=O)c-2nc2ccccc21 | inactive |
| O=c1c(CO)cc(CO)cc(CO)c1O | inactive |
| CCCSC1=N/C(=C\c2ccc([N+](=O)[O-])o2)C(=O)S1 | inactive |
| Cc1cc(C=O)c(C)n1-c1cc(C(=O)O)cc(C(=O)O)c1 | inactive |
| Nc1ccc(Nc2ccccc2)c(S(=O)(=O)O)c1 | inactive |
| Cc1[nH]nc(S(=O)CC(=O)O)c1[N+](=O)[O-] (stereo not given) | inactive |
| COc1ccc(C(=O)OCC(=O)Nc2ncc([N+](=O)[O-])s2)cc1OC | inactive |
| Nc1cc(S(=O)(=O)O)cc([N+](=O)[O-])c1O | inactive |
| O=C(O)/C(=C\c1ccc(Cl)c([N+](=O)[O-])c1)c1ccc(S(=O)(=O)N2CCCC2)s1 | inactive |
| C/C(CC(=O)N1CCCC1)=N\NC(=O)c1cc2ccccc2cc1O | inactive |
| O=C(O)CC(CCc1ccccc1)OC1OC(CO)C(O)C(O)C1O (stereo not given) | inactive |
| [O-][n+]1onc2c1CCc1c-2nn(-c2ccccc2Cl)[n+]1[O-] | inactive |
| O=C(O)CCc1ccc(-c2ccc(Br)cc2)n1CC(=O)O | inactive |
| O=C(Nc1ccc(S(=O)(=O)Nc2cnc3ccccc3n2)cc1)c1ccc(Cl)c([N+](=O)[O-])c1 | inactive |
| CNS(=O)(=O)c1cccc(C(=O)OCC(=O)N2c3ccccc3NC(=O)C2(C)C)c1 | inactive |
| Oc1cc2c(cc1O)[C@H]1c3ccc(O)c(O)c3OC[C@@]1(O)C2 | inactive |
